In PubChem BioAssay (NCI):
This is part of a sample that, as a whole, favours compounds with a hit. Of some 79,000 tested, about 15% had one in any assay. Active and inactive are the calls of the source. Cut-off read from the data, not from the text of the source: active = growth inhibition above about 70%; inactive = the rest.

What was measured:
[1] = NCI Yeast Anticancer Drug Screen. Data for the wt1 strain (AID 149);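 note: 0% = growth of vehicle-treated wt1 cultures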; settings: S. cerevisiae wt1 strain (SPY 50644) growth inhibition, stronger effect = higher value
Summary of the method: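 Measured: growth of wt1 yeast under compound versus vehicle treatment, reported as inhibition.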

[2] = NCI Yeast Anticancer Drug Screen. Data for the rad50EPP+ strain (AID 151);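 note: 0% = growth of vehicle-treated control cultures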; settings: S. cerevisiae rad50 mutant strain, stronger effect = higher value
Summary of the method: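 Strain rad50EPP+; compound exposure; % growth inhibition vs vehicle.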

[3] = NCI Yeast Anticancer Drug Screen. Data for the mgt1 strain (AID 153); settings: S. cerevisiae mgt1 mutant growth inhibition, stronger effect = higher value
Summary of the method: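 Read-out: yeast growth inhibition vs vehicle control. Strain mgt1, drawn from a panel altered in DNA damage repair or cell cycle control.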

[4] = NCI Yeast Anticancer Drug Screen. Data for the rad50 strain (AID 155);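 note: 0% = growth of vehicle-only cultures of the same strain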; settings: S. cerevisiae rad50 strain growth inhibition, stronger effect = higher value
Summary of the method: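 Growth of the mutant yeast was measured after compound exposure and referenced to vehicle-treated cultures.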

[5] = NCI Yeast Anticancer Drug Screen. Data for the mec2-1 strain (AID 157); settings: S. cerevisiae mec2-1 strain, stronger effect = higher value
Summary of the method: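 Cells of the genetically defined mec2-1 yeast strain are incubated with test compound. Inhibition of growth is calculated against vehicle-treated controls.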

[6] = NCI Yeast Anticancer Drug Screen. Data for the rad14 strain (AID 159);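 note: 0% = growth of vehicle-treated control cultures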; settings: S. cerevisiae rad14 strain growth inhibition, stronger effect = higher value
Summary of the method: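 Here, inhibition of yeast growth was measured after compound exposure, using a strain with a genetic defect in DNA damage repair and vehicle-treated cultures as the reference.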

[7] = NCI Yeast Anticancer Drug Screen. Data for the sgs1 mgt1 strain (AID 161);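 note: 0% = growth of cultures given vehicle only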; settings: S. cerevisiae sgs1 mgt1 strain, stronger effect = higher value
Summary of the method: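 Read-out: growth inhibition vs vehicle controls. Cells: mutant yeast strain deficient in DNA damage repair.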

[8] = NCI Yeast Anticancer Drug Screen. Data for the CLN2oe strain (AID 163);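 note: 0% = growth of vehicle-only control cultures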; settings: S. cerevisiae CLN2oe strain, stronger effect = higher value
Summary of the method: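 Strain altered in cell-cycle control, incubated with compound; growth compared to solvent-treated controls.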

[9] = NCI Yeast Anticancer Drug Screen. Data for the cln2 rad14 strain (AID 165);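 note: 0% = growth equal to vehicle treated cultures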; settings: S. cerevisiae cln2 rad14 strain, stronger effect = higher value
Summary of the method: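 The screen exposed genetically defined yeast (cln2 rad14) to test compounds and scored growth inhibition relative to vehicle-treated controls.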

[10] = NCI Yeast Anticancer Drug Screen. Data for the bub3 strain (AID 167); settings: S. cerevisiae bub3 mutant strain, stronger effect = higher value
Summary of the method: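 Whole-cell yeast assay. The mutant strain was incubated with compounds, and growth inhibition was determined by comparison with vehicle-treated cells.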

[11] = NCI Yeast Anticancer Drug Screen. Data for the wt2 strain (AID 169);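 note: 0% = growth of vehicle-treated yeast cultures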; settings: S. cerevisiae wt2 strain growth inhibition, stronger effect = higher value
Summary of the method: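 Steps: yeast strain treated with compound; growth recorded; inhibition calculated relative to cultures given vehicle alone.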

[12] = NCI Yeast Anticancer Drug Screen. Data for the mlh1 strain (AID 171);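 note: 0% = growth of vehicle-treated control cultures of the same strain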; settings: S. cerevisiae mlh1 strain growth inhibition, stronger effect = higher value
Summary of the method: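 Yeast screen: mutant strain plus compound, growth scored against vehicle control wells.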

[13] = NCI Yeast Anticancer Drug Screen. Data for the sgs1 strain (AID 173);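 note: 0% = growth of vehicle-only control cultures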; settings: S. cerevisiae sgs1 mutant, stronger effect = higher value
Summary of the method: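 Inhibition of yeast growth served as the measure. The mutant strain was treated with each compound, and growth was normalised to cultures receiving vehicle alone.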

[14] = NCI Yeast Anticancer Drug Screen. Data for the mlh1 rad18 strain (AID 175); settings: S. cerevisiae mlh1 rad18 strain growth inhibition, stronger effect = higher value
Summary of the method: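 Compound-treated yeast growth, normalised to vehicle controls. Strain bears defined DNA repair mutations.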

[15] = NCI Yeast Anticancer Drug Screen. Data for the rad18 strain (AID 177); settings: S. cerevisiae rad18 mutant growth inhibition, stronger effect = higher value
Summary of the method: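 Inhibition values reflect reduced yeast growth compared with vehicle-treated controls, using a strain engineered with a DNA damage repair defect.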

[16] = NCI Yeast Anticancer Drug Screen. Data for the rad52 strain (AID 147);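 note: 0% = growth of vehicle-treated control cultures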; settings: S. cerevisiae rad52 mutant growth inhibition, stronger effect = higher value
Summary of the method: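 Genetically altered yeast (DNA damage repair defect) treated with compound; inhibition calculated relative to vehicle.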

[17] = at 5.0 µM (retest, dose inferred, filed as 0.5)
[18] = at 50.0 µM (retest, dose inferred, filed as 5.0)

Measured: growth inhibition

O=C1C(CCSc2ccccc2)C(=O)N(c2ccccc2)C1c1ccccc1 (stereo unspecified)
inactive: [1]; at 1.2 µM -32% | [1]; at 3.7 µM -14% | [1]; at 11.0 µM 17% | [2]; at 1.2 µM -4% | [2]; at 3.7 µM -12% | [2]; at 11.0 µM -15% | [2]; at 33.0 µM 0% | [2]; at 100.0 µM -11% | [3]; at 1.2 µM 8% | [3]; at 3.7 µM -18% | [3]; at 11.0 µM 8% | [4]; at 1.2 µM 12% | [4]; at 3.7 µM 17% | [4]; [17] 28% | [4]; at 11.0 µM 35% | [5]; at 1.2 µM 11% | [5]; at 3.7 µM 13% | [5]; [17] 47% | [5]; at 11.0 µM 29% | [6]; at 1.2 µM -4% | [6]; at 3.7 µM -21% | [6]; at 11.0 µM 2% | [7]; [17] -3% | [8]; at 1.2 µM -8% | [8]; at 3.7 µM 2% | [8]; at 11.0 µM 48% | [9]; [17] 33% | [10]; at 1.2 µM 7% | [10]; at 3.7 µM 20% | [10]; [17] 25% | [10]; at 11.0 µM 46% | [11]; at 1.2 µM -5% | [11]; at 3.7 µM -4% | [11]; at 11.0 µM 22% | [12]; at 1.2 µM 1% | [12]; at 3.7 µM -14% | [12]; at 11.0 µM 28% | [13]; at 1.2 µM 7% | [13]; at 3.7 µM 15% | [13]; at 11.0 µM 44% | [14]; [17] 44% | [15]; at 1.2 µM -15% | [15]; at 3.7 µM -3% | [15]; at 11.0 µM 24%
active: [1]; at 33.0 µM 96% | [1]; at 100.0 µM 88% | [3]; at 33.0 µM 97% | [3]; at 100.0 µM 89% | [4]; at 33.0 µM 96% | [4]; [18] 85% | [4]; at 50.0 µM 90.9% | [4]; at 100.0 µM 89% | [5]; at 33.0 µM 95% | [5]; [18] 99% | [5]; at 50.0 µM 91.4% | [5]; at 100.0 µM 90% | [6]; at 33.0 µM 93% | [6]; at 100.0 µM 87% | [7]; [18] 99% | [7]; at 50.0 µM 92.3% | [8]; at 33.0 µM 95% | [8]; at 100.0 µM 85% | [9]; [18] 97% | [9]; at 50.0 µM 91.2% | [10]; at 33.0 µM 96% | [10]; [18] 98% | [10]; at 50.0 µM 90.7% | [10]; at 100.0 µM 88% | [11]; at 33.0 µM 95% | [11]; at 100.0 µM 90% | [12]; at 33.0 µM 95% | [12]; at 100.0 µM 90% | [13]; at 33.0 µM 96% | [13]; at 100.0 µM 87% | [14]; [18] 87% | [14]; at 50.0 µM 90.2% | [15]; at 33.0 µM 95% | [15]; at 100.0 µM 89%

Nc1cc2ccccc2cc1N
inactive: [16]; at 1.2 µM -47% | [16]; at 3.7 µM -35% | [16]; at 11.0 µM -41% | [16]; at 33.0 µM -39% | [16]; at 100.0 µM 25% | [2]; at 1.2 µM -37% | [2]; at 3.7 µM -13% | [2]; at 11.0 µM 40% | [2]; at 33.0 µM 59% | [3]; at 1.2 µM -30% | [3]; at 3.7 µM -42% | [3]; at 11.0 µM -33% | [3]; at 33.0 µM -23% | [3]; at 100.0 µM -18% | [4]; at 1.2 µM -33% | [4]; at 3.7 µM -23% | [4]; [17] 14% | [4]; at 11.0 µM -26% | [4]; at 33.0 µM 12% | [4]; [18] 17% | [4]; at 100.0 µM 63% | [5]; at 1.2 µM -41% | [5]; at 3.7 µM -45% | [5]; [17] 4% | [5]; at 11.0 µM -46% | [5]; at 33.0 µM -35% | [5]; [18] 15% | [5]; at 100.0 µM -15% | [7]; [17] 19% | [7]; [18] 26% | [8]; at 1.2 µM 10% | [8]; at 3.7 µM 4% | [8]; at 11.0 µM 4% | [8]; at 33.0 µM 23% | [8]; at 100.0 µM 45% | [9]; [17] 21% | [10]; at 1.2 µM -35% | [10]; at 3.7 µM -36% | [10]; [17] 25% | [10]; at 11.0 µM -30% | [10]; at 33.0 µM -38% | [10]; at 100.0 µM 24% | [11]; at 1.2 µM -18% | [11]; at 3.7 µM -18% | [11]; at 11.0 µM -25% | [11]; at 33.0 µM -34% | [11]; at 100.0 µM -28% | [12]; at 1.2 µM -22% | [12]; at 3.7 µM -22% | [12]; at 11.0 µM -18% | [12]; at 33.0 µM -11% | [12]; at 100.0 µM 16% | [13]; at 1.2 µM 13% | [13]; at 3.7 µM 20% | [13]; at 11.0 µM 16% | [13]; at 33.0 µM 33% | [13]; at 100.0 µM 63% | [14]; [17] 6% | [14]; [18] 40% | [15]; at 1.2 µM -22% | [15]; at 3.7 µM -26% | [15]; at 11.0 µM -16% | [15]; at 33.0 µM -1% | [15]; at 100.0 µM 46%
active: [2]; at 100.0 µM 76% | [4]; at 50.0 µM 89.3% | [5]; at 50.0 µM 91.5% | [7]; at 50.0 µM 88.7% | [9]; [18] 70% | [9]; at 50.0 µM 90.1% | [10]; [18] 95% | [10]; at 50.0 µM 90.5% | [14]; at 50.0 µM 90.8%
